Results filed as inconclusive are left out. Activity calls are given as the source filed them. Calls come from the whole dose curve; as a rule, active = well fitted curve in the direction sought with a large enough effect; inconclusive = small, poorly fitted or top-dose-only effect, or another doubt; inactive = no such curve, though single readings can be large; an effect the other way counts as inactive or inconclusive.
Experiments:
[1] = molecular target: Cellular tumor antigen p53 (Homo sapiens) (UniProt P04637); assay: Primary qHTS for small molecule compounds that upregulate eGFP-tagged delta133p53alpha (in N-terminal) cells. (AID 2060322); settings: NCI-H358 eGFP-delta133p53alpha fluorescence, 24 h; activation: stronger effect = higher value;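 note: series mostly up to about 56 µM; 0% = DMSO vehicle and 100% = reference activator; nearly all actives have a fitted effect of over 75% in size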
Chain of Cellular tumor antigen p53 (Homo sapiens) (P04637 whole entry, looked up): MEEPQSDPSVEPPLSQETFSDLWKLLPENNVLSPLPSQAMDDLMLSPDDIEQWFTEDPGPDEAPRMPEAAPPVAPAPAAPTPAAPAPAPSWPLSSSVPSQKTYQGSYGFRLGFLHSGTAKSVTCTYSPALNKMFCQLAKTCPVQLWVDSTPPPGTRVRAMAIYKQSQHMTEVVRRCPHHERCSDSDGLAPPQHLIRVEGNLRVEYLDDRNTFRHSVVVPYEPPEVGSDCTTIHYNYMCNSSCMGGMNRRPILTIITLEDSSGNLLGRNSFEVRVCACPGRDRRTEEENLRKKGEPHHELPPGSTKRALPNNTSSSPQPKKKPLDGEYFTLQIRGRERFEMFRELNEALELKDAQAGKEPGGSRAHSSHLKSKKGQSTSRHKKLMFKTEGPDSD
Outline: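 NCI-H358 cells pre-induced 24 h with 10 ng/ml doxycycline to express N-terminal eGFP-delta133p53alpha, then dosed 24 h at 37C without doxycycline; fixed, Hoechst-stained, GFP intensity by laser scanning cytometry, normalized to DMSO (0%) and 57.5 uM 5-azacytidine (100%).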

[2] = molecular target: Aldehyde dehydrogenase, mitochondrial (Homo sapiens) (UniProt P05091); assay: qHTS for Inhibitors of the Aldehyde Dehydrogenase Family (ALDH2) Primary screen (AID 2061308);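 note: plate controls were vehicle for no effect and reference inhibitor for full effect; nearly all actives have a fitted effect of over 55% in size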
[3] = molecular target: Retinaldehyde dehydrogenase 3 (Homo sapiens) (UniProt P47895); assay: qHTS for Inhibitors of the Aldehyde Dehydrogenase Family (ALDH1A3) Primary screen (AID 2061315);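 note: plate controls were DMSO vehicle for no effect and reference inhibitor for full effect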

CC(=O)OC[C@@]12[C@H](O)C[C@@H](C)[C@]3(C[C@@H](c4ccoc4)OC3=O)[C@H]1C[C@H](O)C[C@]21CO1
inactive: activation [1] 27.5% | Potency [2] | Potency [3]

COc1ccc(C2=CC(=O)OC2Cc2ccc(O)cc2)c(O)c1 (stereo unspecified)
inactive: activation [1] -20.6% | Potency [2] | Potency [3]

CC(=O)O[C@@H]1[C@@H](OC(=O)/C=C/c2ccccc2)[C@@H](OC(C)=O)[C@H](O[C@H]2[C@@H]3C=CO[C@@H](O[C@@H]4O[C@H](CO)[C@@H](O)[C@H](O)[C@H]4O)[C@@H]3[C@@]3(CO)O[C@@H]23)O[C@H]1C
inactive: activation [1] -12.2% | Potency [2] | Potency [3]

C[C@H](C(=O)NC1CCCC1)N(C(=O)Cn1nnc(-c2ccc3c(c2)OCO3)n1)C1CCCCC1
inactive: activation [1] 9% | Potency [2] | Potency [3]

C[C@@H]1C(=O)O[C@H]2[C@H]1CC[C@@]1(C)C(=O)C=C[C@](C)(O)[C@H]21
inactive: activation [1] 1.79% | Potency [2] | Potency [3]

COc1cc(CN(CCN)C(=O)c2cccs2)ccc1OCc1ccccc1
inactive: activation [1] 24.3% | Potency [2] | Potency [3]

C/C=C(/C)C(=O)OC1CC(C)(C)CC2C3=CCC4C5(C)CCC(O[C@@H]6O[C@H](C(=O)O)[C@@H](O)[C@H](O)[C@H]6O[C@@H]6O[C@H](CO)[C@H](O)[C@H](O[C@@H]7OC[C@H](O)[C@H](O)[C@H]7O[C@@H]7O[C@H](CO)[C@@H](O)[C@H](O)[C@H]7O)[C@H]6O)C(C)(C)C5CCC4(C)C3(C)C(O)C(O)C12CO (stereo partly specified)
inactive: activation [1] 0.893% | activity change, negative = inhibition [2] -0.94% [at 11.2 µM] | activity change, negative = inhibition [3] -6.72% [at 11.2 µM]
